High-throughput results as filed in PubChem.
Sampled rows, rich in hits. Any-hit rate of the full collection: about 10%.
HP1b chromo inh: HTS for Inhibitors of HP1-beta Chromodomain Interactions with Methylated Histone Tails. Chromobox protein homolog 1 (Homo sapiens), P83916. AlphaScreen HP1-beta / biotin-H3K9me3 peptide binding. Potency, µM (highest dose often 114 µM), actives largely listed as inhibitors. actives 0.56% (n = 390,000). AID 540317, 2011; further: nearly all actives have a fitted effect of over 70% in size
Target sequence (P83916 whole entry, looked up): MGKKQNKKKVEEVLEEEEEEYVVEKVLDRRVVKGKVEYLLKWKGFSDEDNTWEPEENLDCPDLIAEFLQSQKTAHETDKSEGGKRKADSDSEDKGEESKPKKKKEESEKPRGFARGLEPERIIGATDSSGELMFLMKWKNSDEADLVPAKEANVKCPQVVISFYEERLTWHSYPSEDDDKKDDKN
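AlphaScreen: HP1-beta (50 nM) preformed 30 min with biotin-H3(1-18)K9me3 peptide (50 nM) in PBS pH 7.4, 0.01% Tween-20. Compound added for 30 min at RT, then streptavidin donor/nickel chelate acceptor beads (10 ug/mL) for 30 min.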
GLS inh: qHTS for Inhibitors of Glutaminase (GLS); GLS enzymatic activity, qHTS titration; Potency, µM (doses to about 45.5 µM), hits mostly inhibitors; actives 0.21% (n = 410,000); AID 624170, 2012
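Read-out is an Amplex red fluorescence increase coupled through glutamate oxidase and HRP, measured before and after 30 min room-temperature incubation. hKGA is in 45 mM KH2PO4 (pH 8.2) with 0.02% Tween-20; glutamine added as 1mM solution.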
BAZ2B inh: qHTS Assay for Inhibitors of BAZ2B | actives 4.4% (n = 360,000) | AlphaScreen BAZ2B-H3K14Ac peptide displacement | Bromodomain adjacent to zinc finger domain protein 2B (Homo sapiens), Q9UIF8 | AID 504333, 2011 | Potency, µM (doses to about 114 µM), actives largely listed as inhibitors; further: nearly all actives have a fitted effect of over 60% in size
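AlphaScreen luminescence quantifies BAZ2B engagement of H3K14Ac peptide; the protein and biotinylated peptide are both at 50 nM final, buffer PBS pH 7.4 with 0.01% Tween-20, all steps at room temperature.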
G9a inh: qHTS Assay for Inhibitors of Histone Lysine Methyltransferase G9a. Histone-lysine N-methyltransferase EHMT2 (Homo sapiens), Q96KQ7. G9a H3K9 monomethylation, AlphaScreen, 2 h. Potency, µM (series often up to 102 µM), hits mostly inhibitors. actives 8.8% (n = 350,000). AID 504332, 2011; further: nearly all actives have a fitted effect of over 75% in size
Target sequence (Q96KQ7 913-1193 limits assumed): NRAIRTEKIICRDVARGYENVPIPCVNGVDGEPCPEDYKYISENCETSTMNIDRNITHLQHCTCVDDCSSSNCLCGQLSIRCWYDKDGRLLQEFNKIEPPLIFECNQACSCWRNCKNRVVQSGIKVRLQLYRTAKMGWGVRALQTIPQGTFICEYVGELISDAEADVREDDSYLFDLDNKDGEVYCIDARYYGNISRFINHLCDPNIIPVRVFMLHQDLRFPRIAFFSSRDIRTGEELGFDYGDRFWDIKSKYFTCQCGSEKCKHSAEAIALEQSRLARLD
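Methyltransferase reactions run at room temperature for 2 h (20 nM enzyme, 500 nM biotin-H3K9 peptide, 20 uM SAM) after a 15 min compound preincubation; product detected by AlphaScreen beads and anti-H3K9me1 antibody.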
JMJD2A Tudor inh: qHTS Assay for Inhibitors of JMJD2A-Tudor Domain | Potency, µM (series often up to 114 µM), usual class: inhibitors | AlphaScreen JMJD2A-Tudor / H3K4me3 peptide binding | Lysine-specific demethylase 4A (Homo sapiens), O75164 | actives 4.4% (n = 390,000); further: nearly all actives have a fitted effect of over 50% in size
Each line names hits and unclear results; the compound was inactive in the other large screens. The call rests on the fitted dose curve; in most records, active means well fitted curve in the direction sought with a large enough effect; inconclusive means small, poorly fitted or top-dose-only effect, or another doubt; inactive means no such curve, though single readings can be large; an effect the other way counts as inactive or inconclusive.

Cc1cc2cc(CN(CCN(C)C)C(=S)NCc3ccco3)c(=O)[nH]c2cc1C	BAZ2B inh 70.8µM, JMJD2A Tudor inh inconclusive
Cn1nnc(NC(=S)NC(=O)c2ccco2)n1	HP1b chromo inh inconclusive, BAZ2B inh inconclusive, G9a inh 7.9µM, JMJD2A Tudor inh inconclusive
COC(=O)c1ccc(NC(=O)C(=O)NCC(c2cccnc2)N2CCc3ccccc32)cc1 (stereo not given)	none
CCCN1CCC(=O)N([C@H](CO)c2ccccc2)CC1	none
CC(=O)N1CCN(S(=O)(=O)c2ccc(S(=O)(=O)NC3CC3)cc2)CC1	none
COc1cccc(OCCOc2ccccc2OC(C)C)c1	none
COc1ccc(Br)cc1CN1CCN(Cc2c[nH]c3ccccc23)CC1	HP1b chromo inh inconclusive, BAZ2B inh 14µM, G9a inh 8.9µM, JMJD2A Tudor inh 2.8µM
CCC1CCCCN1C(=O)CSc1nc(N)c(NC(=O)c2ccc(OC)c(OC)c2)c(=O)[nH]1 (stereo not given)	G9a inh 50µM
O=C(Nc1ccccc1C(=O)O)c1ncn[nH]1	BAZ2B inh inconclusive, G9a inh 10µM
COc1ccccc1NC(=O)N(C1CCCC1)C1CCN(C(C)=O)CC1	G9a inh 40µM
COC(=O)CN(C)C(=O)CC1C(=O)NCCN1CC(C)(C)C (stereo not given)	none
Cc1c(C)c2ccc(OCC(=O)NCCCn3ccnc3)c(C)c2oc1=O	BAZ2B inh 79µM
CCN(c1ccccc1)S(=O)(=O)c1ccc(C(=O)NCc2ccccn2)cc1	none
CCN(C(=O)COC(=O)/C=C/c1ccc(OC(F)F)c(OC)c1)C1CCS(=O)(=O)C1 (stereo not given)	none
CC(C)(C)OC(=O)N1CCC[C@H]1C(=O)N1CCC[C@H]1C(=O)NCc1ccc(F)cc1F	none (no result: HP1b chromo inh, BAZ2B inh, G9a inh, JMJD2A Tudor inh)
CC1Cc2ccccc2N1C(=O)Cn1c(=O)oc2cc(S(=O)(=O)N3CCCCC3)ccc21 (stereo not given)	none
Oc1c(Br)cc(/C=N/n2c(-c3ccccc3)n[nH]c2=S)c(O)c1Br	G9a inh 0.4µM, JMJD2A Tudor inh 4µM
C=CCc1ccccc1OCC(O)CN1CCN(c2ccccc2)CC1 (stereo not given)	BAZ2B inh 50µM, G9a inh inconclusive, JMJD2A Tudor inh inconclusive
COc1cccc(OC)c1C1=CC(=O)C[C@H](c2ccc3c(c2)OCO3)C1	none
NC(=O)/C=C\C(=O)Nc1cccc(C(F)(F)F)c1	G9a inh 10µM
COC(=O)C1CCN(C(=O)COC(=O)C2CCN(S(=O)(=O)c3c(Cl)cccc3Cl)CC2)CC1	G9a inh inconclusive
O=C(COC(=O)/C=C/c1ccccc1F)Nc1nnc(-c2ccccc2)o1	BAZ2B inh inconclusive, JMJD2A Tudor inh inconclusive
O=C1c2ccccc2-n2c1nc1ccccc1c2=O	none
Cc1n[nH]c(=S)n(NC(=O)/C=C/C(=O)Nn2c(=S)[nH]nc(C)c2=O)c1=O	HP1b chromo inh inconclusive, GLS inh 11µM, BAZ2B inh 25µM, G9a inh inconclusive, JMJD2A Tudor inh 13µM
COc1cccc2c1C(=O)c1c(O)c3c(c(O)c1C2=O)C[C@@](O)(C(=O)CO)C[C@@H]3O[C@H]1C[C@H](N)[C@@H](O)[C@H](C)O1	HP1b chromo inh inconclusive, JMJD2A Tudor inh inconclusive (no result: BAZ2B inh, G9a inh)
CCC(=O)Nc1ccc2nc3c(=O)n(C)c(=O)n(C)c3nc2c1	none
Cc1cc(=O)n(CC(=O)Nc2ccc(Cl)c(Cl)c2)c(-n2nc(C)cc2C)n1	BAZ2B inh inconclusive, JMJD2A Tudor inh inconclusive
O=C1/C(=C/c2ccccc2F)SC(=S)N1CC(=O)N1CCCCC1c1cccnc1 (stereo not given)	BAZ2B inh inconclusive, G9a inh 5µM
Cn1c(SCC(=O)c2ccc3c(c2)OCCO3)nnc1C1CC1	G9a inh 22µM
CC1CCCC(C)N1CC(C)(C)NS(=O)(=O)c1ccc(Cl)cc1 (stereo not given)	BAZ2B inh 50µM, G9a inh inconclusive (no result: GLS inh)
O=c1c2ccccc2c(C=Nc2cccc(S(=O)(=O)NCc3ccco3)c2)c(O)n1-c1ccc(Cl)cn1	G9a inh 28.2µM
Cc1cc(C)n(CC(=O)N2N=C(C(F)F)CC2(O)C(F)F)n1 (stereo not given)	none
Cc1ccccc1C(=O)NC(=S)Nc1ccc(N2CCOCC2)cc1	HP1b chromo inh inconclusive, BAZ2B inh inconclusive, G9a inh 45µM, JMJD2A Tudor inh inconclusive
O=C1CCCC2=C1C1(CCCCC1)N=C(Nc1nc3ccccc3o1)N2	JMJD2A Tudor inh inconclusive
Cc1cccn2c(Nc3ccccc3)c(-c3ccccn3)nc12	BAZ2B inh 18µM, G9a inh 40µM, JMJD2A Tudor inh 13µM
COc1ccccc1NC(=O)CN1CCCCCC1	none
CC1(C)Nc2ccc(O)cc2-c2c1ssc2=S	HP1b chromo inh 50µM, BAZ2B inh 45µM, G9a inh 8.9µM, JMJD2A Tudor inh 40µM
COc1ccc(-c2csc3nc(-c4ccccc4F)oc(=O)c23)cc1	none
CCc1nc(SCC(=O)Nc2ccc(N(C)C)cc2)n[nH]1	none
CCCNC(=O)Cn1cnc2sc(C(=O)NCCCN3CCOCC3)c(C)c2c1=O	none (no result: G9a inh)
COc1ccc(C2=Nn3c(nnc3-c3cc(OC)ccc3OC)SC2)c(OC)c1	JMJD2A Tudor inh 79.4µM (no result: HP1b chromo inh, GLS inh, BAZ2B inh, G9a inh)
COc1ccc(CN2C(=O)c3c(c(C)n(C)c3C)C2C(=O)NC2CCC(C)CC2)cc1 (stereo not given)	G9a inh inconclusive, JMJD2A Tudor inh inconclusive (no result: BAZ2B inh)
CC(=O)Nc1ccc(CN(C)c2c(C)nc3ccc(C(=O)N4CCN(C(=O)c5ccco5)CC4)cn23)cc1	none (no result: HP1b chromo inh, BAZ2B inh, G9a inh, JMJD2A Tudor inh)
Cn1c(=O)c2c(nc(CN3CCN(Cc4ccccc4)CC3)n2Cc2ccc(Cl)cc2)n(C)c1=O	G9a inh 44.7µM, JMJD2A Tudor inh inconclusive
FC(F)(F)c1cccc(CN2CCN(c3ncccn3)CC2)c1	none (no result: BAZ2B inh, G9a inh)
O=C(c1ccc([N+](=O)[O-])cc1)N1CCN(c2cccc3[nH]ccc23)CC1	G9a inh 50µM
CCn1c(=O)c2c(n3c(=S)[nH]nc13)-c1ccccc1CC21CCCCC1	G9a inh 1.6µM, JMJD2A Tudor inh 18µM
CC(C)OCCCn1c(=O)c2ccccc2n2c(CCC(=O)O)nnc12	none
O=C1CC(=O)OC(c2ccc([N+](=O)[O-])cc2)O1	none (no result: HP1b chromo inh, BAZ2B inh, G9a inh, JMJD2A Tudor inh)
O=C1OC(c2ccc(Cl)cc2)=C/C1=C/c1cccnc1	G9a inh 56µM
Cc1cccc(C(=O)NC(=S)Nc2ccccc2C(=O)O)c1	HP1b chromo inh inconclusive, G9a inh 45µM
CCN(CC(=O)Nc1c(F)cccc1F)C(=O)/C=C/c1ccc(S(=O)(=O)N2CCCCCC2)cc1	none
